{"source": "the supplement of paper PMC8728848", "binders": {"B1": {"name": "Gal 7 (Homo sapiens) (protein)", "chain": "MSNVPHKSSLPEGIRPGTVLRIRGLVPPNASRFHVNLLCGEEGGSDAALHFNPRLDTSEVVFNSKEGGSWGREESGPGVPFGRGQPFEVLIIASDDGFKAVVGDAQYHHFRHRLPLARVRLVEVGGDVQLDSVRIF"}}, "assay_in_all_cases": "glycan array binding signal (z-score within array); higher = stronger binding", "conditions_in_all_cases": "glycan notation: IUPAC condensed, linker removed; mutation: R74S", "key": {"[1]": {"molecular_target": "Fuc(a1-2)Gal(b1-3)GlcNAc(b1-3)[Neu5Ac(a2-6)Gal(b1-4)GlcNAc(b1-6)]Gal(b1-4)Glc", "outline": "(§1)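 The binding signal is a Z-score computed within each array and averaged over linkers. Arrays of the same protein sequence at different concentrations or buffers were also averaged together. Data originate from 3228 arrays in the Consortium for Functional Glycomics database, kept only where the protein sequence was available.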"}, "Fuc(a1-2)Gal(b1-4)GlcNAc": {"molecular_target": "Fuc(a1-2)Gal(b1-4)GlcNAc", "outline": "as §1"}, "[2]": {"molecular_target": "Fuc(a1-2)Gal(b1-4)GlcNAc(b1-2)Man(a1-3)[Fuc(a1-2)Gal(b1-4)GlcNAc(b1-2)Man(a1-6)]Man(b1-4)GlcNAc(b1-4)[Fuc(a1-6)]GlcNAc", "outline": "as §1"}, "[3]": {"molecular_target": "Fuc(a1-2)Gal(b1-4)GlcNAc(b1-3)Gal(b1-4)GlcNAc(b1-2)Man(a1-3)[Fuc(a1-2)Gal(b1-4)GlcNAc(b1-3)Gal(b1-4)GlcNAc(b1-2)Man(a1-6)]Man(b1-4)GlcNAc(b1-4)GlcNAc", "outline": "as §1"}, "[4]": {"molecular_target": "Fuc(a1-2)Gal(b1-4)GlcNAc(b1-6)GalNAc", "outline": "as §1"}, "[5]": {"molecular_target": "Fuc(a1-2)Gal(b1-4)[Fuc(a1-3)]GlcNAc(b1-3)Gal(b1-4)[Fuc(a1-3)]GlcNAc(b1-3)Gal(b1-4)[Fuc(a1-3)]GlcNAc", "outline": "as §1"}, "[6]": {"molecular_target": "Fuc(a1-2)Gal6S(b1-4)Glc6S", "outline": "as §1"}, "[7]": {"molecular_target": "Fuc(a1-2)[Gal(a1-3)]Gal(b1-3)GlcNAc(b1-6)GalNAc", "outline": "as §1"}, "[8]": {"molecular_target": "Fuc(a1-2)[Gal(a1-3)]Gal(b1-4)GlcNAc", "outline": "as §1"}, "[9]": {"molecular_target": "Fuc(a1-2)[GalNAc(a1-3)]Gal(b1-3)GlcNAc(b1-2)Man(a1-3)[Fuc(a1-2)[GalNAc(a1-3)]Gal(b1-3)GlcNAc(b1-2)Man(a1-6)]Man(b1-4)GlcNAc(b1-4)GlcNAc", "outline": "as §1"}, "[10]": {"molecular_target": "Fuc(a1-2)[GalNAc(a1-3)]Gal(b1-4)GlcNAc(b1-3)Gal(b1-4)GlcNAc(b1-3)Gal(b1-4)GlcNAc", "outline": "as §1"}, "[11]": {"molecular_target": "Fuc(a1-3)[Gal(b1-4)]GlcNAc(b1-6)[Gal(b1-3)GlcNAc(b1-3)]Gal(b1-4)Glc", "outline": "as §1"}, "Gal(a1-3)Gal(b1-4)Glc": {"molecular_target": "Gal(a1-3)Gal(b1-4)Glc", "outline": "as §1"}, "[12]": {"molecular_target": "Gal(a1-4)Gal(b1-3)GlcNAc(b1-2)Man(a1-3)[Gal(a1-4)Gal(b1-3)GlcNAc(b1-2)Man(a1-6)]Man(b1-4)GlcNAc(b1-4)GlcNAc", "outline": "as §1"}, "Gal(b1-3)Gal(b1-4)GlcNAc": {"molecular_target": "Gal(b1-3)Gal(b1-4)GlcNAc", "outline": "as §1"}, "Gal(b1-3)GalNAc": {"molecular_target": "Gal(b1-3)GalNAc", "outline": "as §1"}, "[13]": {"molecular_target": "Gal(b1-3)GlcNAc(b1-2)Man(a1-3)[Gal(b1-3)GlcNAc(b1-2)Man(a1-6)]Man(b1-4)GlcNAc(b1-4)[Fuc(a1-6)]GlcNAc", "outline": "as §1"}, "Gal(b1-3)GlcNAc6S": {"molecular_target": "Gal(b1-3)GlcNAc6S", "outline": "as §1"}, "[14]": {"molecular_target": "Gal(b1-3)[Fuc(a1-4)]GlcNAc(b1-6)GalNAc", "outline": "as §1"}, "[15]": {"molecular_target": "Gal(b1-3)[Neu5Ac(a2-6)]GlcNAc(b1-4)Gal(b1-4)Glc", "outline": "as §1"}, "[16]": {"molecular_target": "Gal(b1-4)GalNAc(a1-3)[Fuc(a1-2)]Gal(b1-4)GlcNAc", "outline": "as §1"}, "[17]": {"molecular_target": "Gal(b1-4)GlcNAc(b1-3)Gal(b1-4)GlcNAc(b1-2)Man(a1-3)[Gal(b1-4)GlcNAc(b1-3)Gal(b1-4)GlcNAc(b1-2)Man(a1-6)]Man(b1-4)GlcNAc(b1-4)GlcNAc", "outline": "as §1"}, "[18]": {"molecular_target": "Gal(b1-4)GlcNAc(b1-3)Gal(b1-4)GlcNAc(b1-2)[Gal(b1-4)GlcNAc(b1-3)Gal(b1-4)GlcNAc(b1-6)]Man(a1-6)[Gal(b1-4)GlcNAc(b1-3)Gal(b1-4)GlcNAc(b1-2)Man(a1-3)]Man(b1-4)GlcNAc(b1-4)GlcNAc", "outline": "as §1"}, "[19]": {"molecular_target": "Gal(b1-4)GlcNAc(b1-3)Gal(b1-4)GlcNAc(b1-3)Gal(b1-4)GlcNAc(b1-2)[Gal(b1-4)GlcNAc(b1-3)Gal(b1-4)GlcNAc(b1-3)Gal(b1-4)GlcNAc(b1-6)]Man(a1-6)[Gal(b1-4)GlcNAc(b1-3)Gal(b1-4)GlcNAc(b1-3)Gal(b1-4)GlcNAc(b1-2)Man(a1-3)]Man(b1-4)GlcNAc(b1-4)[Fuc(a1-6)]GlcNAc", "outline": "as §1"}, "[20]": {"molecular_target": "Gal(b1-4)GlcNAc(b1-3)Gal(b1-4)GlcNAc(b1-3)Gal(b1-4)GlcNAc(b1-3)Gal(b1-4)GlcNAc(b1-2)Man(a1-3)[Gal(b1-4)GlcNAc(b1-3)Gal(b1-4)GlcNAc(b1-3)Gal(b1-4)GlcNAc(b1-3)Gal(b1-4)GlcNAc(b1-2)Man(a1-6)]Man(b1-4)GlcNAc(b1-4)GlcNAc", "outline": "as §1"}}, "note": "This is one part of a sample in which the strongest signals are shown more often than they occur.", "data": [{"binder": "B1", "values": [{"measurement": "glycan array binding signal (z-score)", "setting": "[1]", "value": 0.022}, {"measurement": "glycan array binding signal (z-score)", "setting": "Fuc(a1-2)Gal(b1-4)GlcNAc", "value": -0.214}, {"measurement": "glycan array binding signal (z-score)", "setting": "[2]", "value": 1.07}, {"measurement": "glycan array binding signal (z-score)", "setting": "[3]", "value": 13.1}, {"measurement": "glycan array binding signal (z-score)", "setting": "[4]", "value": 0.439}, {"measurement": "glycan array binding signal (z-score)", "setting": "[5]", "value": 0.209}, {"measurement": "glycan array binding signal (z-score)", "setting": "[6]", "value": 0.38}, {"measurement": "glycan array binding signal (z-score)", "setting": "[7]", "value": -0.325}, {"measurement": "glycan array binding signal (z-score)", "setting": "[8]", "value": -0.56}, {"measurement": "glycan array binding signal (z-score)", "setting": "[9]", "value": -0.27}, {"measurement": "glycan array binding signal (z-score)", "setting": "[10]", "value": -0.239}, {"measurement": "glycan array binding signal (z-score)", "setting": "[11]", "value": 0.106}, {"measurement": "glycan array binding signal (z-score)", "setting": "Gal(a1-3)Gal(b1-4)Glc", "value": 0.28}, {"measurement": "glycan array binding signal (z-score)", "setting": "[12]", "value": -0.347}, {"measurement": "glycan array binding signal (z-score)", "setting": "Gal(b1-3)Gal(b1-4)GlcNAc", "value": -0.425}, {"measurement": "glycan array binding signal (z-score)", "setting": "Gal(b1-3)GalNAc", "value": -0.37}, {"measurement": "glycan array binding signal (z-score)", "setting": "[13]", "value": 0.404}, {"measurement": "glycan array binding signal (z-score)", "setting": "Gal(b1-3)GlcNAc6S", "value": -0.422}, {"measurement": "glycan array binding signal (z-score)", "setting": "[14]", "value": -0.149}, {"measurement": "glycan array binding signal (z-score)", "setting": "[15]", "value": -0.354}, {"measurement": "glycan array binding signal (z-score)", "setting": "[16]", "value": -0.282}, {"measurement": "glycan array binding signal (z-score)", "setting": "[17]", "value": 3.67}, {"measurement": "glycan array binding signal (z-score)", "setting": "[18]", "value": 1.49}, {"measurement": "glycan array binding signal (z-score)", "setting": "[19]", "value": 3.31}, {"measurement": "glycan array binding signal (z-score)", "setting": "[20]", "value": 5.53}]}]}
